# “And” between values parts separate entries of the source, which are not always exact repeats. Equal entries are not always repeated. The panel holds about 83,000 compounds, 20% with a hit somewhere; the sample as a whole holds those more often.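 Each cell line was grown in a 96-well plate and treated with one concentration of compound for 48 hours. Values below 10 were considered active.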 The source made the active and inactive calls.
# Tested on: HL-60(TB) leukemia
# Assay: NCI-60 one-dose screen, 48 h (100 = growth as untreated, 0 = no growth, -100 = all killed)
structure (smiles),measurement,setting,value
C1CCC([PH+](C2CCCCC2)C2CCCCC2[PH+](C2CCCCC2)C2CCCCC2)CC1.[Au].[CH-]1CCCCC1C1CCCC[N-]1 (stereo not drawn),growth,10 µM unless noted,-29.9% (active)
COc1ccc(Cn2c(NCCN=C(N)N)nc(=O)n(Cc3ccc(F)cc3)c2=O)cc1,growth,10 µM unless noted,94.1% (inactive) and 96.9% (inactive)
COc1ccc(CN2c3ccccc3Sc3ccccc32)cc1F,growth,10 µM unless noted,-7.46% (active)
CCOc1ccc2sc(NS(=O)(=O)c3ccc(N)cc3)nc2c1,growth,10 µM unless noted,94.7% (inactive)
Cc1cc(C)c(CC(=O)O)c(C)c1,growth,10 µM unless noted,97.3% (inactive)
c1ccc(-c2nc(N3CCOCC3)c3c4c(sc3n2)CCCCCC4)nc1,growth,10 µM unless noted,68.4% (inactive)
CCNC(=O)Nc1ccc(-c2nc3c(c(N4CCOC[C@@H]4C)n2)CCN(C2COC2)C3)cc1,growth,10 µM unless noted,82.6% (inactive) and 44.4% (inactive)
COc1ccc(-c2nnc(SCC(=O)Nc3ccc(C(=O)/C=C/c4ccccc4)cc3)o2)cc1OC,growth,10 µM unless noted,90% (inactive)
CC(C)(C)CC(C)(C)c1ccc(OCCO)cc1,growth,10 µM unless noted,91.5% (inactive)
O=C(O)c1ccc(CNS(=O)(=O)c2ccc3ccccc3c2)cc1,growth,10 µM unless noted,68.1% (inactive)
c1ccc(CNc2c3ccccc3nc3ccccc23)cc1,growth,10 µM unless noted,43.8% (inactive)
Cc1nc2cc(NC(=O)CN3CCN(CCN4C(=O)c5cccc6cccc(c56)C4=O)CC3)ccc2s1,growth,10 µM unless noted,63.9% (inactive)
COc1ccc(-c2cc3ccc(N(C)C)cc3nc2N)c(F)c1,growth,10 µM unless noted,-15.4% (active)
NC(N)=N/N=C/c1ccc(-c2ccc(-c3ccc(Cl)cn3)s2)cc1,growth,10 µM unless noted,97.8% (inactive)
Cc1nc(Nc2n[nH]c3c2CN(C(=O)N[C@H](CN(C)C)c2ccccc2)C3(C)C)c2sccc2n1,growth,10 µM unless noted,-30.6% (active)
CC(C)C(NC(=O)CN)C(=O)O (stereo not drawn),growth,10 µM unless noted,94.9% (inactive) and 98.7% (inactive)
Cc1[nH]c2ccc(F)cc2c1CCNC(=O)C1CCN(C(=O)c2ccccc2)C1 (stereo not drawn),growth,10 µM unless noted,107% [25 µM] (inactive)
CCC1OC(OC)C=CC1=O (stereo not drawn),growth,10 µM unless noted,77% (inactive)
O=C(O)c1ccc(S(=O)(=O)O)cc1,growth,10 µM unless noted,115% (inactive)
NC(=O)CN1C(=O)c2ccccc2C1=O,growth,10 µM unless noted,96.6% (inactive)
COc1cc2c3c(c4c5ccccc5[nH]c4c2c(OC)c1OC)C(=O)N(CCN1CCOCC1)C3=O,growth,10 µM unless noted,69% (inactive)
Nc1nc2c(c3cnccc13)C(c1cccc(Br)c1)Cc1cnccc1-2 (stereo not drawn),growth,10 µM unless noted,3.01% (active)
CN1CCC(c2ccccc2)(c2ccccc2)C(=O)C1,growth,10 µM unless noted,90.8% (inactive)
CCCCCCCCCCCCc1ccc([N+](CC)(CC)CC)cc1,growth,10 µM unless noted,-10.9% (active)
NC(N)=Nc1ccc(S(=O)(=O)O)cc1,growth,10 µM unless noted,108% (inactive)
O=C(c1ccc(Cl)cc1)C(NCCO)c1ccc(Cl)cc1 (stereo not drawn),growth,10 µM unless noted,86.9% (inactive) and 116% (inactive)
N=C(N)N1CCc2ccccc2C1,growth,10 µM unless noted,93.6% (inactive) and 109% (inactive)
Cc1ccc(/C=C/c2c(C(=O)/C=C/c3ccc(C(F)(F)F)cc3)c(C)nc3ccccc23)cc1,growth,10 µM unless noted,-41.3% (active)
CCOC(=O)C1C(=O)C=C(c2ccc(OC)cc2)CC1c1sc(N(C)Cc2ccccc2)nc1Cl (stereo not drawn),growth,10 µM unless noted,83% (inactive)
COc1cc(-c2nc3ccccc3[nH]2)ccc1OCc1nnc(-c2ccc(CC(C)C)cc2)o1,growth,10 µM unless noted,98.5% (inactive)
O=C(CN1CCOCC1)Nc1nc(-c2cc3ccccc3oc2=O)cs1,growth,10 µM unless noted,102% (inactive)
CC1=C(Nc2ccc(N3CCN(C)CC3)cc2)C(=O)c2cncnc2C1=O,growth,10 µM unless noted,-26.6% (active)
COc1cccc(-c2nn(-c3ccccc3)cc2-c2ccnc(NCCNC(=O)Nc3cccc(C(F)(F)F)c3)c2)c1,growth,10 µM unless noted,2.15% (active)
CCC(=O)Oc1ccc(-c2ccccc2)cc1Br,growth,10 µM unless noted,96.5% (inactive)
C1CN(SSN2CCOCC2)CCO1,growth,10 µM unless noted,35.6% [100 µM] (inactive)
CC(C)C[C@H](NC(=O)[C@@H](Cc1ccccc1)n1ccc(Nc2ccccc2)cc1=O)B(O)O,growth,10 µM unless noted,-7.72% (active)
O=C(Nc1ccc(-n2ccc3c(NC(=O)c4ccccc4)ncnc32)cc1)Nc1cccc(Cl)c1Cl,growth,10 µM unless noted,62.9% (inactive)
CCc1cnn2c(NCc3ccc[n+]([O-])c3)cc(N3CCCC[C@H]3CCO)nc12,growth,10 µM unless noted,-43.2% (active)
COc1ccc(-c2nc(SCC(=O)Nc3nc(-c4ccccc4)cs3)[nH]c(=O)c2C#N)cc1,growth,10 µM unless noted,92% (inactive)
C[C@@H](c1ccc2c(c1)[nH]c1ccc(Cl)cc12)c1nc2ccccc2[nH]1,growth,10 µM unless noted,91.3% (inactive)
CCOC(=O)c1c2ncccc2n2c(=O)n(-c3ccccc3C)nnc12,growth,10 µM unless noted,56.9% (inactive)
CCCCn1c(=O)c(C2CNC(=O)c3ccccc3N2)cc2ccccc21 (stereo not drawn),growth,10 µM unless noted,96.7% (inactive)
COc1cc(NS(C)(=O)=O)ccc1Nc1c2ccccc2nc2c(C)cccc12,growth,10 µM unless noted,-29.5% (active) and -20.2% (active)
Cc1ccc(NC(=O)COC(=O)c2ccc(S(=O)(=O)N3CCCCCC3)cc2)cc1,growth,10 µM unless noted,85.9% (inactive)
O=C(NNC(=O)c1ccc(-n2cc(-c3ccccc3)nn2)cc1)Nc1ccccc1,growth,10 µM unless noted,95.4% (inactive)
CCCCCCNC(=O)Oc1ccc(/C(=C(/CC)Cc2ccccc2)c2ccc(OCCN(CC)CC)cc2)cc1,growth,10 µM unless noted,55.2% (inactive)
N=C(N=C(N)N)N1CCOCC1,growth,10 µM unless noted,100% (inactive) and 99.1% (inactive)
Oc1ccc2ccccc2c1N=Nc1nccs1,growth,10 µM unless noted,-44.3% (active)
C=CCOc1ccc2c(c1)CC=C1[C@@H]2CC[C@]2(C)C(=O)/C(=N/O)C[C@@H]12,growth,10 µM unless noted,22.7% (inactive)
Nc1cc(N)c2cccnc2c1O,growth,10 µM unless noted,59.6% (inactive)
O=C1C=C(Nc2ccccc2)c2ccccc2C1=O,growth,10 µM unless noted,79.5% (inactive) and 101% (inactive)
Nc1ccccc1SC(CC(=O)c1ccccc1)c1cccc([N+](=O)[O-])c1 (stereo not drawn),growth,10 µM unless noted,96.8% (inactive) and 88.5% (inactive)
CCCCCCCCCCCCCCCCC(C(=O)O)C(O)(CC(=O)O)C(=O)O (stereo not drawn),growth,10 µM unless noted,94.6% (inactive) and -8.25% (active)
Cc1ccc(Nc2ccc(Nc3ccc(C)cc3S(=O)(=O)O)c3c2C(=O)c2ccccc2C3=O)c(S(=O)(=O)O)c1,growth,10 µM unless noted,99.4% (inactive)
COc1ccc(-c2cc(-c3ccc(Cl)cc3)nc(SCCCCCCC(=O)NO)n2)cc1OC,growth,10 µM unless noted,19% (inactive)
COC(=O)[C@H](CC(C)C)NC(=O)NC(=O)NC(=O)CI,growth,10 µM unless noted,50.7% (inactive)
Cc1cc(C)n2nc(SCC(=O)Nc3sc4c(c3C(N)=O)CCC4)nc2n1,growth,10 µM unless noted,117% (inactive)
C=CCc1cc(OC)c(O)c(OC)c1,growth,10 µM unless noted,109% (inactive)
O=C(Nc1ccc(Cl)cc1)c1cc2ccccc2cc1OP(=O)(O)O,growth,10 µM unless noted,37.3% (inactive)
COc1ccc(-c2cnnn2-c2nonc2-n2cccc2)cc1OC,growth,10 µM unless noted,11% (inactive)
CCCCN(CCCC)CCc1c(C)cc(C)c(CCN(CCCC)CCCC)c1O,growth,10 µM unless noted,7.15% (active)
CCCNc1ccc(C2=NCCCN2)cc1,growth,10 µM unless noted,95.5% (inactive)
COc1ccc(-c2nc3c(c(-c4ccccc4)nn3-c3ccccc3)c(-c3ccc(N4CCN(C)CC4)cc3)c2C#N)cc1,growth,10 µM unless noted,80.4% (inactive)
CCOC(=O)/C=C/c1cc2cc(-c3csc4ccccc34)ccc2[nH]1,growth,10 µM unless noted,32.1% (inactive)
COc1ccc(-c2cc(-c3cc4ccccc4oc3=O)n(-c3ccccc3)n2)cc1,growth,10 µM unless noted,91.6% (inactive)
Cc1cc(N(CCCNc2ccnc3cc(Cl)ccc23)Cc2ccc3c(c2)OCO3)nc(N2CCOCC2)n1,growth,10 µM unless noted,-69.7% (active)
COc1cc(OCc2cccc(Br)c2C)cc(OC)c1C=O,growth,10 µM unless noted,92.6% (inactive)
O=C(CCCCC1CCSS1)Nc1ncnc2n[nH]c(-c3ccc(Oc4ccccc4)cc3)c12 (stereo not drawn),growth,10 µM unless noted,78.8% (inactive)
COc1ccc2cc(-c3ccc(NC(C)=O)c(=O)o3)ccc2c1,growth,10 µM unless noted,95.1% (inactive)
OCC1CCC(O)C(CO)N1 (stereo not drawn),growth,10 µM unless noted,98.2% (inactive)
CC(C)Cc1ccc(C(C)C(=O)NCc2ccc(Cn3c(=O)sn(CCCCl)c3=O)cc2)cc1 (stereo not drawn),growth,10 µM unless noted,102% (inactive) and -23.6% (active)
CC(=O)Oc1cc(C(C)C)c(OCCN(C)C)cc1C,growth,10 µM unless noted,131% (inactive)
Nn1c(Nc2ccc(S(=O)(=O)Nc3ncccn3)cc2)nnc(/C=C/c2c(O)ccc3ccccc23)c1=O,growth,10 µM unless noted,86.1% (inactive)
O=C(CC(SCc1ccccc1)c1ccccc1)c1ccccc1 (stereo not drawn),growth,10 µM unless noted,66.7% (inactive)
O=[N+]([O-])c1ccc(N/N=C(/C(=N/Nc2ccc([N+](=O)[O-])cc2)c2ccccc2)c2ccccc2)cc1,growth,10 µM unless noted,117% (inactive)
CC(CCC#N)(CCC#N)C(=O)c1ccccc1,growth,10 µM unless noted,88.7% (inactive)
CCCCCC(/C=N\NC(=S)N/N=C/C(=C/c1ccccc1)CCCCC)=C\c1ccccc1,growth,10 µM unless noted,68.8% (inactive)
CCOC(=O)C1=C(C)N=C2Sc3cc(OC(F)(F)F)ccc3N2[C@H]1c1ccccn1,growth,10 µM unless noted,46.9% (inactive)
CC(=O)/C(=C/c1ccc(-c2ccccc2)cc1)C(=O)c1ccccc1,growth,10 µM unless noted,56.3% (inactive)
O=C(O)CCCN1C(=O)/C(=C/C(Cl)=C/c2ccccc2)SC1=S,growth,10 µM unless noted,7.56% (active)
CC(=O)/C=C/c1ccc(OCc2ccc(Cl)cc2)cc1,growth,10 µM,83.9% (inactive)
same,growth,100 µM,14% (inactive)
CC1(C)OB(c2ccc(Cn3cc(F)c(=O)[nH]c3=O)cc2)OC1(C)C,growth,10 µM,97.7% (inactive)
same,growth,50 µM,32.5% (inactive)
O=C(Nc1ccccc1)Oc1c(Cl)c(Cl)c(Cl)c(Cl)c1Cl,growth,10 µM unless noted,86.8% (inactive) and 92.2% (inactive)
N#CC1C=CN(CC(N)=O)c2ccc3cccnc3c21 (stereo not drawn),growth,10 µM unless noted,92.7% (inactive)
O=c1[nH]cc(F)c(=O)[nH]1,growth,10 µM,59.7% (inactive)
same,growth,25 µM,47.9% (inactive)
same,growth,50 µM,77.6% (inactive)
CC(=O)/C=C/c1ccc(OCc2ccc(C(C)(C)C)cc2)cc1,growth,10 µM,59.5% (inactive)
same,growth,100 µM,-32.4% (active)
COc1ccc(Cl)cc1C(=O)NCCc1ccc(S(=O)(=O)NC(=O)NC2CCCCC2)cc1,growth,10 µM,121% (inactive) and 103% (inactive)
same,growth,100 µM,94.2% (inactive)

# — PubChem BioAssay (NCI)
